Measured values as given in PubChem BioAssay.
The source made the active and inactive calls.

Legend:
[1] = small molecules captured by biotinylated probe aFSTL3 – biochemical, small-molecule microarray, fluorescence 635/667, stem cell growth factor project, primary screen (AID 1064); conditions: higher = more signal;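 also: measures binding of the biotinylated anti-FSTL3 antibody to printed compounds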
[2] = binders from COS7 lysate, DM2A8 probe, primary screen, torsin A project, cell lysate, small-molecule microarray, fluorescence 635/667 (AID 1065); conditions: higher = more signal, COS7 lysate expressing mutant human TOR1A
[3] = small molecules captured by biotinylated probe aFGF2 – biochemical, small-molecule microarray, fluorescence 635/667, stem cell growth factor project, primary screen (AID 1067); conditions: higher = more signal;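 also: measures binding of biotinylated aFGF2 protein to printed compounds on slides; z-score merges feature fluorescence and signal-to-noise across triplicate slides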
[4] = small molecules captured by biotinylated probe aFGF10 – biochemical, small-molecule microarray, fluorescence 635/667, stem cell growth factor project, primary screen (AID 1071); conditions: higher = more signal;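 also: score merges 667 nm spot intensity and signal to noise from triplicate slides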
[5] = target: Neurogenic locus notch homolog protein 2 (Homo sapiens) (UniProt Q04721); assay: small molecules binding Notch2 protein – biochemical, small-molecule microarray, 635 nm fluorescence, stem cell growth factors, primary screen (AID 1073); conditions: higher = more signal
[6] = target: Pro-neuregulin-1, membrane-bound isoform (Homo sapiens) (UniProt Q02297); assay: small molecules binding neuregulin-1 protein – biochemical, small-molecule microarray, fluorescence 635/667, psychiatric disease protein project, primary screen (AID 1075); conditions: NRG1 binding, 635 nm fluorescence, higher = more signal;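 also: score combines 667 nm spot fluorescence with signal to noise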
[7] = test system: Neuregulin-1 EGF-like domain; assay: small molecules binding NRG1 EGF domain – biochemical, small-molecule microarray, 635 nm fluorescence, primary screen (AID 1081); conditions: higher = more signal;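 also: binding of the protein to compounds printed on small-molecule microarray slides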
[8] = FRG1 expression reporter modulators in myotubes – cell-based, C2C12 myotubes, firefly/Renilla luciferase, luminescence, FRG1 inhibition for FSHD, primary screen (AID 1084); conditions: FRG1 promoter luciferase, higher = more signal, called active from +8 up or from −8 down
[9] = small molecules captured by biotinylated probe aFST – biochemical, small-molecule microarray, fluorescence 635/667, stem cell growth factor project, primary screen (AID 1086); conditions: higher = more signal;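 also: score merges 667 nm fluorescence with signal-to-noise of each printed compound spot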
[10] = binders of probe aHhip on microarray, primary screen, stem cell growth factor project, biochemical, small-molecule microarray, fluorescence 635/667 (AID 1087); conditions: higher = more signal;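 also: score merges spot fluorescence at 667nm with spot signal to noise ratio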
[11] = test system: PRMT1 (protein arginine N-methyltransferase 1); assay: small molecules binding arginine methyltransferase PRMT1 – biochemical, small-molecule microarray, 635 nm fluorescence, primary screen (AID 1088); conditions: higher = more signal;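 also: binding of Prmt1 protein to compounds spotted on small-molecule microarray slides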
[12] = growth effects on S. cerevisiae YJM789 – YJM789 clinical isolate, OD600, 24 h, basal, primary screen (AID 1089); conditions: higher = more signal, called active from +8 up or from −8 down;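 also: growth of clinical yeast isolate S. cerevisiae YJM 789 seeded 1000 cells per well; test concentration not given here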
[13] = S. pombe growth modifiers, basal conditions – strain 972, OD600, 24 h, no modulator, primary screen (AID 1090);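 also: basal condition with compound alone and no growth modifier present; test concentration not given here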; conditions: S. pombe 972 growth, higher = more signal, called active from +8 up or from −8 down
[14] = budding yeast growth modifiers under rapamycin – strain BY4716, OD600, 96 h, primary screen (AID 1091); also: test concentration not given here; conditions: S. cerevisiae BY4716 + rapamycin, higher = more signal, called active from +8 up or from −8 down
[15] = target: Torsin-1A-interacting protein 2 (Homo sapiens) (UniProt Q8NFQ8); assay: small molecules binding lysate-expressed LULL1 – cell lysate, human LULL1 lysate, 635/667 nm fluorescence, primary screen (AID 1092); conditions: small-molecule microarray, hLULL1 lysate binding, 635 nm fluorescence; higher = more signal;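 also: probe is lysate of COS7 cells overexpressing human LULL1; score merges per-feature 667 nm fluorescence with signal-to-noise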
[16] = optical density change of DRC41 E. coli – strain DRC41, OD650, 24 h, E. coli filamentation project, primary screen (AID 1093);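 also: MC1000 strain lacking acrAB efflux and sulA so SOS filamentation is blocked; test concentration not given here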; conditions: E. coli DRC41 growth, higher = more signal, called active from +8 up or from −8 down
[17] = probe aLefty2 binding to arrayed compounds – biochemical, biotinylated probe, 635/667 nm fluorescence, primary screen (AID 1094); conditions: small-molecule microarray, higher = more signal;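 also: score merges spot fluorescence near 667 nm with spot signal-to-noise ratio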
[18] = test system: Noggin (protein binding on small-molecule microarray); assay: small molecules binding Noggin protein – biochemical, 635/667 nm fluorescence, primary screen (AID 1095); conditions: 635 nm fluorescence, higher = more signal;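 also: score merges 667 nm feature fluorescence with signal to noise over triplicate slides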
[19] = target: Neurogenic locus notch homolog protein 3 (Homo sapiens) (UniProt Q9UM47); assay: small molecules binding NOTCH3 protein – biochemical, 635/667 nm fluorescence, primary screen (AID 1096); conditions: small-molecule microarray, 635 nm fluorescence, higher = more signal
[20] = probe aEGFR binding to arrayed compounds – biochemical, biotinylated probe, 635/667 nm fluorescence, primary screen (AID 1097); conditions: small-molecule microarray, higher = more signal;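 also: probe is a biotinylated anti-EGFR antibody binding compounds printed on slides; score combines fluorescence near 667 nm and signal to noise of each spot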

Neurogenic locus notch homolog protein 3 (Homo sapiens), sequence (Q9UM47 whole entry, looked up): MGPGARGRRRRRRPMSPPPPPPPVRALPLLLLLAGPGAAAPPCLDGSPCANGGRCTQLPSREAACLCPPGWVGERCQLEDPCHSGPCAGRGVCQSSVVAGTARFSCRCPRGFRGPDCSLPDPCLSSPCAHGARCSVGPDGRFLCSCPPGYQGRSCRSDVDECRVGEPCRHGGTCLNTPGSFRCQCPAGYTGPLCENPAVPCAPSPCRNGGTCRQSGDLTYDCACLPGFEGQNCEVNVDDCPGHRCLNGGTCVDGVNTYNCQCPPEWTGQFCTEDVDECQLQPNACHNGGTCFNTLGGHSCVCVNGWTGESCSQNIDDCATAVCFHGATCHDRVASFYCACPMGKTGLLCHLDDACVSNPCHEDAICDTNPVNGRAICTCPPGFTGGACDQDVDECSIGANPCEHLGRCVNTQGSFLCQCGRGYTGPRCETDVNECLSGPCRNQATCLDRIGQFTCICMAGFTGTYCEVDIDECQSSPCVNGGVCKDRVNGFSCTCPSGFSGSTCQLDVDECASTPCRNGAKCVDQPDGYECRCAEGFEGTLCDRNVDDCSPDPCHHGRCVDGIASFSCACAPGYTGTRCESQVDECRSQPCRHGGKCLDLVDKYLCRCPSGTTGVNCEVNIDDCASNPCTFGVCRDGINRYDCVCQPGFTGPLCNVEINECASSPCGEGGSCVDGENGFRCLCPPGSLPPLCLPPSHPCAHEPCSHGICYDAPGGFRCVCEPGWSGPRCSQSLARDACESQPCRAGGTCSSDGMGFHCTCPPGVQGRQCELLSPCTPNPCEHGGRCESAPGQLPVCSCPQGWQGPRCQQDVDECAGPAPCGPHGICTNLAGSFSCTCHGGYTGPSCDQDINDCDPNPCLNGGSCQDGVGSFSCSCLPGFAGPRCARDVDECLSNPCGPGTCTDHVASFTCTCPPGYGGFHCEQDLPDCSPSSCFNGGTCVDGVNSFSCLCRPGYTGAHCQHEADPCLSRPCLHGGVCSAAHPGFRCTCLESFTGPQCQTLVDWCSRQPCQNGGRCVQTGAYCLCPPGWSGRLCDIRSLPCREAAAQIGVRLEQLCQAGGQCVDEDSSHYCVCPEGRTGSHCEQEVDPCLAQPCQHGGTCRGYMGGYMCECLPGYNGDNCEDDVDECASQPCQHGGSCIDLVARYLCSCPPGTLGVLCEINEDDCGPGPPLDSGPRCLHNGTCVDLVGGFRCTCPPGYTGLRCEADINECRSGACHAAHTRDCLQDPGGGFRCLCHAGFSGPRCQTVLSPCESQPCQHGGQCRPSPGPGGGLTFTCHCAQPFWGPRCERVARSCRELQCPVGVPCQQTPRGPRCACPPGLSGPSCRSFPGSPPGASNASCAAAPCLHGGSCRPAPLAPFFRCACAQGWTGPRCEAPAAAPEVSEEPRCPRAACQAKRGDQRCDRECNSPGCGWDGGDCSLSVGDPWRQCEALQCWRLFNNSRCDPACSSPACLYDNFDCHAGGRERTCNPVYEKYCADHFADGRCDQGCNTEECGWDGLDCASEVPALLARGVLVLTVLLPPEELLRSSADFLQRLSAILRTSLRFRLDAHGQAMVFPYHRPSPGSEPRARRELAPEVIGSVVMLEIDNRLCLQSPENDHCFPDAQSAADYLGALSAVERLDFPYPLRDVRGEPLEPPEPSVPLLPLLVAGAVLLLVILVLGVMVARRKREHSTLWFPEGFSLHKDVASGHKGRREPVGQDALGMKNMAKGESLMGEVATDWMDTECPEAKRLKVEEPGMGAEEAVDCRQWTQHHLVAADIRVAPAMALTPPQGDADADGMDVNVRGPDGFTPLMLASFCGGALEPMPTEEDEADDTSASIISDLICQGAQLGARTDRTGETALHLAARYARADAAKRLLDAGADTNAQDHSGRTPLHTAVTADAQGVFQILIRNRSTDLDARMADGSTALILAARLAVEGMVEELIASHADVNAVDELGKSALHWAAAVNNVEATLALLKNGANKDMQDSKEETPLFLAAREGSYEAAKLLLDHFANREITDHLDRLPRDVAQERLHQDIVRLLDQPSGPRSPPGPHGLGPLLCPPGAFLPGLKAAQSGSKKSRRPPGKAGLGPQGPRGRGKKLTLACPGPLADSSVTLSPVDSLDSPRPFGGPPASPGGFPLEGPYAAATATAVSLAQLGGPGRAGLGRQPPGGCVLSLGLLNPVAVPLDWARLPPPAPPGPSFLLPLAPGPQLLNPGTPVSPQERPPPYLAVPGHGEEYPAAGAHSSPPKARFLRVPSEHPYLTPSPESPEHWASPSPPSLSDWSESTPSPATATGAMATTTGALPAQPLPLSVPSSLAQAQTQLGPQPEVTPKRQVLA
Torsin-1A-interacting protein 2 (Homo sapiens), sequence (Q8NFQ8 whole entry, looked up): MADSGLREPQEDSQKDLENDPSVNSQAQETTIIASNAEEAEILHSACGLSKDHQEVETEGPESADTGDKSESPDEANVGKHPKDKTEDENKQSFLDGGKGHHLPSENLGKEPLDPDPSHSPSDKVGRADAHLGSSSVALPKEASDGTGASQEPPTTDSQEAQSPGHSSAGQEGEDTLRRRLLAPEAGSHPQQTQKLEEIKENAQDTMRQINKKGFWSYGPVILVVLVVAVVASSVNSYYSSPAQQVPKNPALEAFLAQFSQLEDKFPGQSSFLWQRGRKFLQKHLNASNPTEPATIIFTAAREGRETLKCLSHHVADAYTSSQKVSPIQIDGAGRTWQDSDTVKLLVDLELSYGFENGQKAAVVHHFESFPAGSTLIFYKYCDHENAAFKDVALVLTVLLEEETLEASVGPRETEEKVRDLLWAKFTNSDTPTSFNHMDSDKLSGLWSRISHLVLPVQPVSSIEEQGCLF
Pro-neuregulin-1, membrane-bound isoform (Homo sapiens), sequence (Q02297 whole entry, looked up, the tested form may be a part, canonical isoform): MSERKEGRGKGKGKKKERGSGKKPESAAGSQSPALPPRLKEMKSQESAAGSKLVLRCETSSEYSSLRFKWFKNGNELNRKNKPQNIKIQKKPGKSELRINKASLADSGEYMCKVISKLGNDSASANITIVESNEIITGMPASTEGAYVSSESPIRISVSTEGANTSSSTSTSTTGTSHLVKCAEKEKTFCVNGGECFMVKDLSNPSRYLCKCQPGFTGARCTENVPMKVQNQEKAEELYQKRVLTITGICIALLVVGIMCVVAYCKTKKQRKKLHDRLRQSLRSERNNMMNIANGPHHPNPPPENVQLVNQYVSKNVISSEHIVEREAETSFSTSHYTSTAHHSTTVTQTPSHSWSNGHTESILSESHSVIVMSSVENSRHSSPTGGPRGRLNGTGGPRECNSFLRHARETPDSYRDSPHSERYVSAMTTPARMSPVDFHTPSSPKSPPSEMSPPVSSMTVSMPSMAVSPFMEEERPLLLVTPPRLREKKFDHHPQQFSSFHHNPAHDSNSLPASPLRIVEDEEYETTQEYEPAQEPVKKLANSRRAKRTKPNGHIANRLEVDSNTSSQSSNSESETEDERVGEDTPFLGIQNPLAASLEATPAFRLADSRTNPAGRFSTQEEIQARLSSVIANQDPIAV

| SMILES | composite z-score [1] | composite z-score [2] | composite z-score [3] | composite z-score [4] | composite z-score [5] | composite z-score [6] | composite z-score [7] | z-score [8] | composite z-score [9] | composite z-score [10] | composite z-score [11] | z-score [12] | z-score [13] | z-score [14] | composite z-score [15] | z-score [16] | composite z-score [17] | composite z-score [18] | composite z-score [19] | composite z-score [20] |
| --- | --- | --- | --- | --- | --- | --- | --- | --- | --- | --- | --- | --- | --- | --- | --- | --- | --- | --- | --- | --- |
| CCCCC=C[C@@H](NC(=O)Oc1cccc(C(F)(F)F)c1)c1ccccc1 | 1.56 | 0.974 | 0.84 | 1.03 | 1.55 | 1.47 | 1.11 | -3.84 (inactive) | 2.02 | 2.27 | 0.745 | 1.06 (inactive) | 0.0148 (inactive) | 1.01 (inactive) | 0.277 | -2.21 (inactive) | 0.839 | -0.0732 | 1.08 | 0.4 |
| CCCC=C(CCC)[C@@H](NS(=O)(=O)c1cccs1)c1ccc(C(=O)OC)cc1 | 0.002 | -0.0193 | 0.0969 | 0.646 | 1.53 | 1.94 | 1.18 | -3.86 (inactive) | 0.969 | 0.398 | 0.946 | 0.212 (inactive) | -1.19 (inactive) | 0.602 (inactive) | 3.43 | -0.0839 (inactive) | -0.0375 | -0.213 | 0.882 | -0.11 |
| O=C(C1N=C(c2ccc(OCCCO)cc2)N(c2ccccc2)O1)N1CCOCC1 (stereo not given) | -0.428 | 0.267 | 0.0646 | 1.28 | 1.45 | 1.27 | 0.336 | 2.27 (inactive) | 0.974 | -0.113 | 1.55 | -0.867 (inactive) | -0.992 (inactive) | -0.566 (inactive) | 2.22 | 1.75 (inactive) | -0.134 | 1.53 | 1.09 | 0.184 |
| O=C1c2ccccc2[C@@]2(Cc3ccccc3N(CCN3CCOCC3)C2=O)[C@H](c2ccc(CO)cc2)N1Cc1ccccc1 | -0.0459 | -0.374 | -0.166 | -0.318 | -0.933 | -0.561 | -0.86 | -0.0352 (inactive) | -0.0633 | -0.0618 | 1.08 | -0.338 (inactive) | 0.047 (inactive) | -1.78 (inactive) | 1.4 | 0.959 (inactive) | -0.156 | -0.0855 | -0.038 | -0.172 |
| C=CCN1C(=O)[C@@]2(O[C@@H](CCO)[C@H]([Si](C)(C)c3ccc(OC)cc3)[C@H]2C)c2cc(NC(=O)c3ccc(OC)cc3)ccc21 | -0.114 | 0.612 | -0.0739 | -0.0379 | 0.454 | 0.213 | 0.949 | -0.797 (inactive) | 0.171 | -0.0003 | 1.54 | 0.411 (inactive) | -2.29 (inactive) | 1.02 (inactive) | 0.821 | 0.702 (inactive) | -0.0977 | 1.37 | 0.861 | -0.159 |
| CN(C)CCCNC(=O)[C@@]1(c2ccc([N+](=O)[O-])cc2)CC(=O)N(C2CCCCC2)[C@@H]1c1ccc(CO)cc1 | 0.4 | 0.595 | -0.0717 | -0.466 | -0.513 | 1.52 | 0.692 | -0.767 (inactive) | -0.114 | 0.0373 | 1.54 | 1.78 (inactive) | -8.13 (active) | -1.97 (inactive) | 1.09 | 0.59 (inactive) | -0.0259 | 0.0069 | 0.444 | -0.0978 |
| CCOC(=O)C[C@H]1[C@H](OC(=O)c2cc3ccccc3oc2=O)[C@@H](NC(=O)Cc2ccc(OC)cc2)c2cc(OCCCO)ccc2N1C(=O)c1ccccc1 | -0.356 | 0.41 | -0.076 | 0.379 | 0.359 | 0.199 | 0.385 | 1.57 (inactive) | 0.164 | -0.199 | 0.242 | -0.0987 (inactive) | -0.507 (inactive) | 0.279 (inactive) | 1.08 | 0.201 (inactive) | -0.139 | 0.558 | 0.0769 | -0.0174 |
| COc1ccc([Si](C)(C)[C@H]2[C@H](CCO)O[C@@]3(C(=O)N(C)c4c(Br)cc(C)cc43)[C@@H]2C)cc1 | 0.107 | 0.325 | -0.116 | 0.243 | 0.432 | 0.679 | 1.12 | -2.14 (inactive) | 0.299 | -0.196 | 1.49 | 0.117 (inactive) | -2.89 (inactive) | 34 (active) | 1.04 | 0.714 (inactive) | -0.1 | 0.76 | 1.1 | -0.0627 |
| CCOC(=O)C1=CCC(c2ccc(C)cc2)N(S(=O)(=O)c2ccc(C)cc2)C1 (stereo not given) | 0.464 | -0.0577 | -0.0499 | 0.101 | 0.255 | 0.38 | 0.923 | -4.43 (inactive) | 0.261 | -0.0994 | 0.329 | 0.564 (inactive) | 1.59 (inactive) | 2.26 (inactive) | 1.69 | -0.422 (inactive) | 0.0283 | -0.0866 | 0.234 | -0.121 |
| C=CCNC(=O)[C@@H]1[C@H]2C(=O)O[C@H](c3ccccc3)[C@H](c3ccccc3)N2[C@H](c2ccc(OCCO)cc2)[C@@]12C(=O)Nc1ccc(C#CCCO)cc12 | 0.604 | 0.727 | 0.162 | 0.944 | 1.05 | 0.853 | 1.25 | 0.806 (inactive) | 0.804 | -0.138 | 1.52 | 0.85 (inactive) | 0.975 (inactive) | 3.39 (inactive) | 3.29 | -0.207 (inactive) | 0.501 | 1.36 | 1.12 | 0.692 |
